What was measured:
Conditions in all cases: concentration: 1 μM, replicates: in singlicate; n = 1
ACVR2B = test system: ACVR2B
ACVRL1 = test system: ACVRL1
ADCK3 = test system: T1, ADCK3
T1 construct: gene CABC1

ADCK4 = test system: ADCK4
AKT1 = test system: AKT1
AKT2 = test system: AKT2
AKT3 = test system: AKT3
ALK = test system: ALK
AMPK-alpha1 = test system: T2, AMPK-alpha1
T2 construct: gene PRKAA1

AMPK-alpha2 = test system: T3, AMPK-alpha2
T3 construct: gene PRKAA2
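Further: KINOMEscan kinase panel screen.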

| SMILES | %Inh (ACVR2B) | %Inh (ACVRL1) | %Inh (ADCK3) | %Inh (ADCK4) | %Inh (AKT1) | %Inh (AKT2) | %Inh (AKT3) | %Inh (ALK) | %Inh (AMPK-alpha1) | %Inh (AMPK-alpha2) |
| --- | --- | --- | --- | --- | --- | --- | --- | --- | --- | --- |
| O=C1NC(=O)C(N2CCc3ccccc32)=C1c1ccccc1Cl [SB-373598] | 33% | 13% | 17% | 16% | 0% | 19% | 25% | 4% | 17% | 22% |
| Cc1cccc(-c2nc(Nc3ccncc3)c3ccccc3n2)n1 [GW855857] | 36% | 65% | 27% | 0% | 20% | 0% | 0% | 0% | 0% | 12% |
| Cc1cccc(-c2nc(Nc3ccc4[nH]ncc4c3)c3ccccc3n2)n1 [GW857175] | 0% | 0% | 0% | 0% | 29% | 55% | 0% | 19% | 0% | 2% |
| COc1cc(Nc2nccc(N3CCC(NC(=O)Nc4cc(C)ccc4C)C3)n2)cc(OC)c1OC (centres unmarked) [GSK1379762] | 0% | 0% | 30% | 49% | 0% | 0% | 0% | 45% | 0% | 22% |
| Fc1cccc(COc2nnc(-c3ccc4c(c3)CCO4)o2)c1 | 100% | 0% | 0% | 0% | 0% | 20% | 11% | 7% | 6% | 0% |
| O=C(O)COc1ncnc2cc(-c3ccc4[nH]ncc4c3)sc12 | 0% | 6% | 0% | 0% | 0% | 22% | 17% | 0% | 13% | 18% |
| COC(=O)c1c(-c2ccccc2)c2cc(OC)ccc2c(=O)n1Cc1ccccc1 | 0% | 0% | 0% | 0% | 1% | 12% | 0% | 28% | 21% | 0% |
| CN(C)CCN(C)C(=O)c1cc(-c2ccncc2)c(-c2ccc(Cl)c(O)c2)o1.Cl.Cl [SB-710397] | 9% | 0% | 11% | 45% | 0% | 0% | 0% | 29% | 0% | 0% |
| CN1C(=O)C(Nc2ccc(Cl)c(C(=O)O)c2)=C(c2ccc(Cl)cc2)C1=O [SB-404290] | 0% | 0% | 0% | 10% | 0% | 0% | 1% | 0% | 6% | 0% |
| Cl.NC(=O)c1cccc(Nc2nccc(Nc3ccc(Oc4cccc(Cl)c4)c(Cl)c3)n2)c1 [GW659008] | 14% | 0% | 5% | 32% | 0% | 8% | 0% | 24% | 42% | 33% |
| Cl.O=C(Nc1cccc(-c2nn3ncccc3c2-c2ccnc(Nc3cccnc3)n2)c1)c1c(F)cccc1F [GSK312879] | 0% | 2% | 27% | 2% | 0% | 19% | 10% | 24% | 0% | 12% |
| COc1cc2nccc(Nc3ccc(NC(=O)c4ccc(C)cc4)c(O)c3)c2cc1OC.Cl [GW440132] | 0% | 0% | 10% | 41% | 0% | 1% | 0% | 6% | 0% | 0% |
| COc1cccc(-c2cc(-c3c[nH]nc3-c3ccccn3)ccn2)c1 [GW680338] | 18% | 0% | 25% | 26% | 0% | 0% | 0% | 34% | 7% | 0% |
| O=C(Nc1n[nH]c2nc(-c3nccs3)c(Br)cc12)C1CCCC1 [SB-742609] | 11% | 0% | 0% | 14% | 0% | 10% | 1% | 26% | 0% | 18% |
| Fc1cc(Cl)ccc1Nc1ccnc2cc(I)ccc12 [GW551191] | 85% | 5% | 0% | 23% | 0% | 18% | 58% | 29% | 0% | 0% |
| CS(=O)(=O)c1ccc(-c2c(-c3ncn[nH]3)sc(N3CCOCC3)c2C#N)cc1 | 0% | 8% | 3% | 0% | 1% | 15% | 0% | 9% | 22% | 8% |
| Cn1ccc2ncnc(Oc3ccc(NC(=O)Nc4ccccc4)cc3)c21 | 0% | 0% | 12% | 5% | 13% | 0% | 0% | 0% | 0% | 2% |
